Most compounds without a hit are left out; they make up all but 19% or so of the library.
HT1080 IDH1KD tx = kills HT-1080 cells with IDH1 knockdown | HT-1080 IDH1 knockdown viability, ATP luminescence, 48 h | Potency, µM (series often up to 46.1 µM), usual class: cytotoxic | actives 2% (n = 360,000)
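Luminescent ATP read-out (CellTiter-Glo, 10 min at room temperature) after 48 h compound exposure at 37 °C gave viability of IDH1-knockdown HT-1080 cells. Activity was normalised to DMSO and cell-free wells, then fitted as concentration-response curves.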
DT40 TDP1 CPT = DT40-hTDP1 cell growth loss with CPT; chicken DT40 Tdp1-/-;hTDP1 cells + 20 nM CPT, ATP luminescence, 48 h; Potency, µM (series often up to 46.2 µM), usual class: inhibitors; actives 12% (n = 420,000); also: nearly all actives have a fitted effect of over 55% in size
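Chicken DT40 Tdp1-/- cells stably complemented with human TDP1 were seeded at 400 cells/well in medium containing 20 nM camptothecin, exposed to pin-transferred compounds, and grown at 37 °C for at least 48 hr. Viability was read as ATP luminescence.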
IL-1B inflam inh = inflammasome signaling inhibition, IL-1 beta readout; actives 4.7% (n = 360,000); activity change, % at 57.5 µM; THP-1 LPS/ATP IL-1B secretion, AlphaLISA, 16 h; active compounds read low; AID 743279; in the data active = activity change below about -50%; inconclusive = mostly about -30% to -49%
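THP-1 cells pretreated 1 hr with compounds (up to 57.5 uM final), then stimulated with LPS (250 ng/mL final) plus ATP (1.25 mM final); secreted IL-1B measured by AlphaLISA after 16 hr, decreased signal indicating inhibition.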
TDP1 cell noCPT = qHTS for Inhibitors of human tyrosyl-DNA phosphodiesterase 1 (TDP1): qHTS in cells in absence of CPT. DT40 Tdp1-/- hTDP1 cells, no CPT, ATP luminescence, 48 h. Potency, µM (series often up to 46.2 µM), hits mostly inhibitors. actives 15% (n = 420,000); also: nearly all actives have a fitted effect of over 55% in size
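Stably hTDP1-transfected Tdp1-null chicken DT40 cells were treated with library compounds minus camptothecin and grown for at least 48 hr at 37 °C, after which cellular ATP was quantified by luminescence.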
HT1080-NT tox = kills 2HG-producing HT-1080-NT fibrosarcoma cells; HT-1080-NT fibrosarcoma viability, CellTiter-Glo ATP luminescence, 48 h; Potency, µM (titrated, usually from 46.1 µM), usual class: cytotoxic; actives 1.6% (n = 360,000);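 also: NT is the 2HG producing partner of a matched IDH1 knockdown line; nearly all actives have a fitted effect of over 55% in size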
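Viability of the 2HG-overproducing fibrosarcoma line after 48 hours of compound exposure at 37 degrees C was determined by luminescence with CellTiter-Glo, and concentration-effect curves were then fitted and categorized.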
Each line names hits and unclear results; the compound was inactive in the other large screens; ! = repeats disagree. Unless noted, calls follow the shape of the dose curve; as a rule, active = well fitted curve in the direction sought with a large enough effect; inconclusive = small, poorly fitted or top-dose-only effect, or another doubt; inactive = no such curve, though single readings can be large; an effect the other way counts as inactive or inconclusive.

CN(C)C(=O)On1c(-c2ccccc2)nc2ccc(Cl)cc21	DT40 TDP1 CPT inconclusive, TDP1 cell noCPT 29.1µM
CN1C(=O)C2C[C@@]3(Br)c4ccccc4N(OOSc4ccccc4)[C@H]3N2C(=O)[C@@H]1Cc1ccccc1 (stereo partly drawn)	DT40 TDP1 CPT inconclusive, TDP1 cell noCPT inconclusive
O=[P+](Cc1ccccc1)Cc1ccccc1	none
Cc1[nH]c2ccc(OCc3ccccc3)cc2c1CCN	DT40 TDP1 CPT 15µM, TDP1 cell noCPT 13µM (no result: IL-1B inflam inh)
NNC(=O)c1ccc(Cl)cc1	DT40 TDP1 CPT inconclusive, TDP1 cell noCPT inconclusive
Cc1[nH]c2ccc(O)cc2c1CCN	none
O=C(c1ccc(Cl)cc1)C1CCCN(Cc2cccn2-c2cccnc2)C1 (stereo not drawn)	DT40 TDP1 CPT inconclusive, IL-1B inflam inh -55.6, TDP1 cell noCPT 13µM
CC(=NCCC1=CCCCC1)c1c(O)n(C)c(=O)n(C)c1=O	DT40 TDP1 CPT 10µM, TDP1 cell noCPT 23µM
COc1ccc(C(=O)C2CCCN(CCc3ccccc3)C2)cc1OC (stereo not drawn)	DT40 TDP1 CPT inconclusive, TDP1 cell noCPT 18µM
CC(=O)O[C@H]1C(=O)[C@@]2(C)C([C@H](OC(=O)c3ccccc3)[C@]3(O)C[C@H](OC(=O)[C@H](O)[C@@H](NC(=O)Cc4ccccc4)c4ccccc4)C(C)=C1C3(C)C)[C@]1(OC(C)=O)CO[C@@H]1C[C@@H]2O (stereo partly drawn)	HT1080 IDH1KD tx inconclusive, DT40 TDP1 CPT 0.18µM, TDP1 cell noCPT 0.18µM, HT1080-NT tox 0.52µM
CCOc1ccc(CN2CCCC(C(=O)c3ccccc3OC)C2)cc1 (stereo not drawn)	DT40 TDP1 CPT inconclusive, IL-1B inflam inh -58, TDP1 cell noCPT inconclusive
CC(C)(C)C(=O)O[C@H]1CC[C@@]2(C)C(=CC(=O)C3C2CC[C@]2(C)C(=O)[C@@H](F)CC32)C1 (stereo partly drawn)	DT40 TDP1 CPT inconclusive, IL-1B inflam inh -77.1, TDP1 cell noCPT inconclusive
CCOC(=O)C1=C(C)OC(N)=C(C(=O)OCC)C12C(=O)Nc1ccc(Br)cc12 (stereo not drawn)	DT40 TDP1 CPT inconclusive, TDP1 cell noCPT inconclusive
OCc1cnc[nH]1	none
CCn1ccnc1CN1CCCC(C(=O)c2cccc(C(F)(F)F)c2)C1 (stereo not drawn)	DT40 TDP1 CPT inconclusive, TDP1 cell noCPT 26µM
Cc1ncoc1C(=O)NCC1=C(c2ccc(S(C)(=O)=O)cc2)C[C@@H]2CC[C@H]1N2CCOc1ccccc1	TDP1 cell noCPT inconclusive
CN1CCN(c2ccc([N+](=O)[O-])c3no[n+]([O-])c23)CC1	HT1080 IDH1KD tx 4.6µM, DT40 TDP1 CPT 0.18µM, IL-1B inflam inh -101, TDP1 cell noCPT 0.16µM, HT1080-NT tox 2.9µM
COc1ccc(C(=O)C2CCCN(Cc3ccc(F)cc3F)C2)cc1F (stereo not drawn)	DT40 TDP1 CPT inconclusive, TDP1 cell noCPT inconclusive
[Cl][Pt+2][Cl].[NH-]C1CCCCC1[NH-] (stereo not drawn)	DT40 TDP1 CPT 2.31µM, TDP1 cell noCPT 5.8µM
COc1cccc(C2C([N+](=O)[O-])=C(N)Oc3c2c(=O)oc2ccccc32)c1 (stereo not drawn)	none
CC(C)c1cccc(C(C)C)c1OC(=O)NC(=O)c1c(F)cccc1F	DT40 TDP1 CPT inconclusive, HT1080-NT tox inconclusive
CCOc1cc2c(cc1OCC)-n1cccc1C(c1cccc(F)c1F)NC2 (stereo not drawn)	DT40 TDP1 CPT inconclusive, TDP1 cell noCPT 23µM
CCOC(=O)C(C(=O)OCC)C(Nc1ccc(Br)cc1)c1ccccc1 (stereo not drawn)	HT1080 IDH1KD tx 12.6µM, DT40 TDP1 CPT 29.1µM, IL-1B inflam inh -70.7, TDP1 cell noCPT inconclusive, HT1080-NT tox inconclusive
Cc1cccc(-n2c(O)c(C=Nc3ccc(S(N)(=O)=O)cc3)c(=O)[nH]c2=O)c1	none
CCOP(=O)(OCC)C1(O)C(=O)Nc2ccc(Br)cc21 (stereo not drawn)	DT40 TDP1 CPT inconclusive, TDP1 cell noCPT 16µM
COc1ccc(O)c(CN2CCCC(C(=O)c3ccccc3SC)C2)c1 (stereo not drawn)	HT1080 IDH1KD tx inconclusive, DT40 TDP1 CPT inconclusive, TDP1 cell noCPT 15µM
CNC(=O)c1cccn(Cc2cccc(C(F)(F)F)c2)c1=O	TDP1 cell noCPT inconclusive
Cc1ccc(CNC(=O)c2ccc(Nc3nc4ccccc4n4nnnc34)cc2)cc1	DT40 TDP1 CPT inconclusive, TDP1 cell noCPT 15µM (no result: HT1080 IDH1KD tx, IL-1B inflam inh, HT1080-NT tox)
O=C(Nc1ccccc1)N1Cc2ccccc2-n2nncc2C1	none
COc1ccccc1CN1CCCC(C(=O)c2ccccc2SC)C1 (stereo not drawn)	HT1080 IDH1KD tx inconclusive, DT40 TDP1 CPT 13µM, TDP1 cell noCPT 21µM, HT1080-NT tox inconclusive
CCOc1cc2c(cc1OCC)-n1cccc1C(c1ccc(OC(F)F)cc1)NC2 (stereo not drawn)	HT1080 IDH1KD tx inconclusive, DT40 TDP1 CPT inconclusive, TDP1 cell noCPT 18.4µM, HT1080-NT tox inconclusive
CCC(=NCc1ccco1)c1c(O)n(C2CCCCC2)c(=O)[nH]c1=O	DT40 TDP1 CPT 23.1µM, TDP1 cell noCPT inconclusive
CCOC(=O)c1ccc(CNCc2ccc(Br)cc2)cc1	DT40 TDP1 CPT inconclusive, TDP1 cell noCPT inconclusive
Cc1ncc(CN2CCCC(C(=O)c3sccc3C)C2)s1 (stereo not drawn)	DT40 TDP1 CPT inconclusive
CCN(CC)c1ccc(/C=N/c2sc3c(c2C#N)C2CCN3CC2)c(O)c1	HT1080 IDH1KD tx inconclusive, DT40 TDP1 CPT 18.4µM, TDP1 cell noCPT 23.1µM, HT1080-NT tox inconclusive
CCOc1cc2c(cc1OCC)-n1cccc1C(c1ccccc1OC)NC2 (stereo not drawn)	DT40 TDP1 CPT inconclusive, IL-1B inflam inh -85, TDP1 cell noCPT 26µM
COc1ccc(CC2(CCc3ccncc3)C(=O)NC(=O)NC2=O)cc1	none
CCCCCCC(C)(C)c1ccc([C@@H]2C[C@H](O)CC[C@H]2CCCO)c(O)c1	HT1080 IDH1KD tx 4.61µM, DT40 TDP1 CPT 20.6µM!, IL-1B inflam inh -67.1, TDP1 cell noCPT 18.4µM, HT1080-NT tox 2.59µM
CC(C)(C)c1ccc(C(=O)Nc2ccc(NC(=O)c3ccco3)cc2)cc1	HT1080 IDH1KD tx 10µM, DT40 TDP1 CPT inconclusive, TDP1 cell noCPT inconclusive, HT1080-NT tox 10µM
CCn1cc2nc(SCc3c(F)cccc3Cl)n(CCc3ccccc3)c(=O)c2n1	DT40 TDP1 CPT 14.6µM, TDP1 cell noCPT 23.1µM (no result: HT1080 IDH1KD tx, IL-1B inflam inh, HT1080-NT tox)
COc1ccc(CCC(=O)N2CCC3(CC2)OCCO3)cc1	none
